Several values for one entry are separate records, joined by “and”; a condition that tells them apart may be missing. Equal values may be shown once. Results filed as inconclusive are left out. Activity calls are given as the source filed them. Unless noted, calls come from the whole dose curve; as a rule, active = well fitted curve in the direction sought with a large enough effect; inconclusive = small, poorly fitted or top-dose-only effect, or another doubt; inactive = no such curve, though single readings can be large; an effect the other way counts as inactive or inconclusive.
Columns and labels:
[1] = qHTS assay for small molecule activators of the nuclear factor-kappa B (NF-kB) signaling pathway (AID 651749; active = well fitted activation curve with a large enough effect in the signal ratio; the % refers to the signal ratio; note: % of control where 0% means no effect); settings: NF-kB-bla ME-180 cells, beta-lactamase FRET ratio, 16 h; hits give high values
Procedure, shortened: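 Human ME-180 cervical cells with an NF-kB-bla construct; compounds added via 23 nL pin transfer, DMSO as vehicle; incubation 16 hr. Reporter activity measured by FRET disruption.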

[2] = qHTS assay for environmental chemicals that activate the Aryl hydrocarbon Receptor (AhR) signaling pathway (AID 651777); settings: 1A2-DRE human hepatoma cells, luciferase, 24 h; activation: hits give high values; note: nearly all actives have a fitted effect of over 15% in size; note: potency is the fitted concentration of half-maximal effect; for activation: % of control where 0% means no effect
Procedure, shortened: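 Luminescence (One-Glo, 30 min, room temperature) reports AhR-driven luciferase in stably transfected human hepatoma cells bearing DRE and CYP1A2 promoter. Cells (1,200/well) were treated with compound for 24 hr at 37 C in qHTS format.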

[3] = target: Peroxisome proliferator-activated receptor alpha (Homo sapiens) (UniProt Q07869); experiment: qHTS assay for small molecule agonists of the peroxisome proliferator-activated receptor alpha (PPARalpha) signaling pathway (AID 651778); settings: PathHunter PPARalpha complementation, chemiluminescence, 6 h; hits give high values; note: % of control where 0% means no effect
Sequence of Peroxisome proliferator-activated receptor alpha (Homo sapiens) (Q07869 whole entry, looked up): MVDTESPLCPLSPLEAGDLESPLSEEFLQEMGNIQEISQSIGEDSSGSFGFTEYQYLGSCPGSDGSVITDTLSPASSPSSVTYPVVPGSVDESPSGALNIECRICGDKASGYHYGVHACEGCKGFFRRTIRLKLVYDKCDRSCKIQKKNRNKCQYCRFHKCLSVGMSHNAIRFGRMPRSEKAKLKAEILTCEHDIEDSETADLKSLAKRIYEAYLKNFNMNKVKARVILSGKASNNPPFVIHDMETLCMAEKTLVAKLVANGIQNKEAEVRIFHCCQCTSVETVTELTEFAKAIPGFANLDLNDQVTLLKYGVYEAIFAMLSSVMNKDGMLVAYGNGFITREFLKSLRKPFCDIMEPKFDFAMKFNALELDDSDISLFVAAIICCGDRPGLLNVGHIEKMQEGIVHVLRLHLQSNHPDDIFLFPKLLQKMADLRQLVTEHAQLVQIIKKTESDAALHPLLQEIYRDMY
Procedure, shortened: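 Cells plated at 2,000/well and held overnight at 37 C, 5% CO2, then compound added by pin tool for 6 hr; after PathHunter detection reagent and 60 min at room temperature, chemiluminescence from enzyme complementation was read.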

[4] = target: Tyrosine-protein kinase Yes (Homo sapiens) (UniProt P07947); experiment: qHTS for small molecule inhibitors of Yes1 kinase: Primary Screen (AID 686947); settings: Yes1 kinase biochemical qHTS inhibition; series mostly up to 76.9 µM; note: nearly all actives have a fitted effect of over 60% in size; note: potency is the fitted concentration of half-maximal effect
Sequence of Tyrosine-protein kinase Yes (Homo sapiens) (P07947 whole entry, looked up): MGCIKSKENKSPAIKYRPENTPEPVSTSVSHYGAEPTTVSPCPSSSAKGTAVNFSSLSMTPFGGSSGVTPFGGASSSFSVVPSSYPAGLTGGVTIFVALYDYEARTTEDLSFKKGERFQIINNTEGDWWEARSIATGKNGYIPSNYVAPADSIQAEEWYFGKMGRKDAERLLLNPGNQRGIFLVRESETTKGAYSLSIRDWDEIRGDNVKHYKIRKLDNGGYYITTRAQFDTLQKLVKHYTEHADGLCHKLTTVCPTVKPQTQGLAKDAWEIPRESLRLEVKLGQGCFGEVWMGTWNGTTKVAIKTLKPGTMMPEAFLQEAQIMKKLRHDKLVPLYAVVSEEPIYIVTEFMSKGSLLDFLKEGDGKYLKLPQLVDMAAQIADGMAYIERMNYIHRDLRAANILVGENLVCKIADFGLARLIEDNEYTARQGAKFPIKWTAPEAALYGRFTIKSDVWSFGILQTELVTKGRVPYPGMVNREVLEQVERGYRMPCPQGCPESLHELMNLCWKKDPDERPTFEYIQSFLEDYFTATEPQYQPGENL
Procedure, shortened: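 ADP-Glo luminescence reports ADP formed by 4 nM Yes1 phosphorylating poly(E4Y) (0.3 mg/mL) with 0.1 mM ATP for 60 min at room temperature, following 20 min compound preincubation; normalised between DMSO wells with and without enzyme.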

[5] = qHTS for small molecule inhibitors of Yes1 kinase: Counter Assay (AID 686950); settings: series mostly up to 76.9 µM;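 note: no kinase present so only ADP-Glo detection of a fixed ADP amount is tested; luminescence from ADP-Glo reporting ADP in a fixed ATP and ADP mixture; 0% = DMSO wells with ATP plus ADP and -100% = ATP-only wells without ADP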
Procedure, shortened: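 Measuring interference with ADP-Glo, the assay ran 60 min at room temperature on an ATP/ADP mix lacking enzyme. Values were normalized to ATP-plus-ADP (maximum) and ATP-only (minimum) DMSO controls.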

[6] = qHTS assay for small molecule disruptors of the mitochondrial membrane potential - 1 hr assay (AID 651754; calls by dose curve; note: nearly all actives have a fitted effect of over 35% in size; note: potency is the fitted concentration of half-maximal effect); settings: series mostly up to 92.2 µM
Procedure, shortened: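 Loss of mitochondrial potential shifts the cationic dye from red mitochondrial aggregates to green cytoplasmic monomers. Cells (HepG2) are treated with compound for 1 hr before a 30 min dye incubation at 37C.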

[7] = qHTS assay for small molecule disruptors of the mitochondrial membrane potential - 5 hr assay (AID 651755; calls by dose curve; note: nearly all actives have a fitted effect of over 40% in size; note: potency is the fitted concentration of half-maximal effect); settings: JC-1-type ratio dye; series mostly up to 92.2 µM
Procedure, shortened: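 Seed HepG2 overnight, add compound, incubate 5 hr at 37C and 5% CO2, stain 30 min with Mito-MPS, then measure monomer (490/535 nm) and aggregate (540/590 nm) fluorescence.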

[8] = target: Tumor necrosis factor (Homo sapiens) (UniProt P01375); experiment: qHTS assay to identify small molecules that stimulate Tumor Necrosis Factor-alpha (TNF-alpha) secretion (AID 651757; active = well fitted curve in the direction sought with a large enough effect in the signal ratio; the % refers to the signal ratio; note: 0% is about no effect); settings: Human cells, HTRF 665/615 ratio; series mostly up to 92.2 µM
Sequence of Tumor necrosis factor (Homo sapiens) (P01375 whole entry, looked up): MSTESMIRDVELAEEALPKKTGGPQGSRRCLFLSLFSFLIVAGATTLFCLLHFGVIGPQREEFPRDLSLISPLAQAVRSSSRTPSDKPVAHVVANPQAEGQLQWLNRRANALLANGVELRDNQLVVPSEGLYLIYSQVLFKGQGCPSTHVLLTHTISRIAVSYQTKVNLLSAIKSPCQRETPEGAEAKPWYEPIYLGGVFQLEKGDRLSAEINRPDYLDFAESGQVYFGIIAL
Procedure, shortened: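 Human monocytic THP-1 cells are plated, treated with compound and held at 37 C for 17 hrs. Labeled anti-TNF-alpha antibody mixture is then added; after 3 hr at room temperature, TR-FRET signal reports secreted TNF-alpha.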

[9] = target: Nuclear receptor ROR-gamma (Homo sapiens) (UniProt P51449); experiment: qHTS assay for small molecule antagonists of the retinoid-related orphan receptor gamma (ROR-gamma) signaling pathway (AID 651802); settings: ROR-gamma antagonist cell reporter assay; series mostly up to 92.2 µM; note: nearly all actives have a fitted effect of over 60% in size; note: potency is the fitted concentration of half-maximal effect
Sequence of Nuclear receptor ROR-gamma (Homo sapiens) (P51449 whole entry, looked up): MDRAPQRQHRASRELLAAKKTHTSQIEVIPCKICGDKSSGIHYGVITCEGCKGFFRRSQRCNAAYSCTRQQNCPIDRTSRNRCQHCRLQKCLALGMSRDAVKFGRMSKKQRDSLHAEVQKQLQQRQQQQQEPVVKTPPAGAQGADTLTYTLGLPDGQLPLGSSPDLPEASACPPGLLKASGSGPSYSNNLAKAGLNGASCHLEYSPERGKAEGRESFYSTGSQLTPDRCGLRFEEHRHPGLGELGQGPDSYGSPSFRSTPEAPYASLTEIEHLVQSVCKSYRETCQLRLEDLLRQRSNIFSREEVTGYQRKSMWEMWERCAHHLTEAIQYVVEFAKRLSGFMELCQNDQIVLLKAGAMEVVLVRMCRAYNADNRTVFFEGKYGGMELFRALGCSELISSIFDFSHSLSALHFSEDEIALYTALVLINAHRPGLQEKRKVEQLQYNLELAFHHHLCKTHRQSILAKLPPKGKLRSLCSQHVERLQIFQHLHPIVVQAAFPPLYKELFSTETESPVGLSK
Procedure, shortened: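 Steps: cells dispensed; compound or DMSO transferred by pin tool; doxycycline added to induce the ROR response element-driven luciferase; plates held 16hr at 37C; ONE-Glo added and luminescence measured.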

[10] = qHTS assay to identify small molecules that stimulate interleukin-8 (IL-8) secretion (AID 651758; active = well fitted activation curve with a large enough effect in the signal ratio; the % refers to the signal ratio; note: potency is the fitted concentration of half-maximal effect; for activation: 0% is about no effect); settings: HTRF ratio (665/615); series mostly up to 92.2 µM
Procedure, shortened: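 Quantitative HTS in THP-1 monocytic cells at 2000 cells per well, with 16 hrs compound incubation at 37 C. IL-8 in the medium was then quantified by HTRF immunoassay, read after 1-3 hrs at room temperature.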

C[C@]12CCC(=O)C=C1CC[C@@H]1[C@@H]2C(=O)C[C@@]2(C)[C@H]1CC[C@]2(O)C(=O)CO
inactive: activation [1] -0.64% | activation [2] -0.997% | max response [3] -0.227%

CC(C)(Oc1ccc(CCNC(=O)c2ccc(Cl)cc2)cc1)C(=O)O
inactive: activation [1] -0.302% | activation [2] -0.0115% | max response [3] 9.62%

Cc1cc(C)c(/C=C2\C(=O)Nc3ccccc32)[nH]1
active: Potency [4] 1.37 µM
inactive: outcome [5]

CCCCOCCOCCOCc1cc2c(cc1CCC)OCO2
inactive: activation [1] -2.78% and 0.8% | Potency [6] | Potency [7] | outcome [8] | activation [2] 5.54% and 1.27% | max response [3] -0.481% and -4.29%

CCCCNC(=O)NS(=O)(=O)c1ccc(C)cc1
inactive: Potency [6] | Potency [7] | outcome [8] | activation [2] 0.474% and 1.06% | max response [3] -9.3% and -3.45% | Potency [9]

Nc1nc(N)c2nc(-c3ccccc3)c(N)nc2n1
inactive: activation [2] 13.5% and 13.2% | max response [3] -0.436% and -0.649% | Potency [9]

Cc1ccc(S(=O)(=O)NC(=O)NN2CCCCCC2)cc1
inactive: activation [1] -1.9% | activation [2] 10.4% | max response [3] -0.39%

Nc1ncn([C@@H]2O[C@H](CO)[C@@H](O)[C@H]2O)c(=O)n1
active: Potency [9] 3.35 µM
inactive: activation [1] -3.34% and -0.684% | Potency [6] | Potency [7] | outcome [8] | activation [2] 5.55% and 8.87% | max response [3] -2.48% and -2.55% | Potency [4] | outcome [5]

COc1cc(Cc2cnc(N)nc2N)cc(OC)c1OC
inactive: Potency [6] | Potency [7] | outcome [8] | activation [2] -1.14% | max response [3] -3.22%

COC(=O)[C@H]1[C@H]2C[C@@H]3c4[nH]c5cc(OC)ccc5c4CCN3C[C@H]2C[C@@H](OC(=O)c2cc(OC)c(OC)c(OC)c2)[C@@H]1OC
active: Potency [6] 21.1 µM | Potency [7] 26.6 µM
inactive: outcome [8] | activation [2] 3.95% and 8.69% | max response [3] 4.44% and 8.97%

C[C@]12C=CC(=O)C=C1CC[C@H]1[C@@H]3C[C@@H](O)[C@](O)(C(=O)CO)[C@@]3(C)C[C@H](O)[C@@]12F
inactive: activation [2] 0.771% | max response [3] 4.65%

CC(=O)[C@@]1(O)CC[C@H]2[C@@H]3CCC4=CC(=O)CC[C@]4(C)[C@H]3CC[C@@]21C
inactive: activation [1] 0.354% | max response [3] -2.31%

NC(=Nc1ccccc1)Nc1ccccc1
active: Potency [2] 12.6 µM
inactive: outcome [8] | Potency [10] | max response [3] -2.99% and 6.68% | Potency [9]

CC(=O)Nc1nnc(S(N)(=O)=O)s1
inactive: activation [1] 1.13% | activation [2] -1.84% | max response [3] -2.77%

O=C(O)CCCCCCCC(=O)O
inactive: activation [1] 0.884% | activation [2] -0.0037% | max response [3] -1.61%

COc1ccc(CN(CCN(C)C)c2ccccn2)cc1
inactive: Potency [10] | activation [2] 3.63% | max response [3] -5.33% | Potency [9]

CN=C(NC#N)NCCSCc1nc[nH]c1C
inactive: outcome [8] | activation [2] 2.08% | max response [3] 0.401% | Potency [9]

NC(=O)N1c2ccccc2C=Cc2ccccc21
inactive: activation [1] -0.533% and -3% | outcome [8] | activation [2] 0.886% and -3.46% | max response [3] -1.1% and -0.275% | Potency [9]

O=c1[nH]c(=O)n([C@H]2C[C@H](O)[C@@H](CO)O2)cc1Br
active: Potency [10] 53.1 µM
inactive: activation [1] 0.708% | outcome [8] | activation [2] 0.877% | max response [3] -2.48%
